This is part of a sample that, as a whole, favours compounds with a hit. Of some 83,000 tested, about 20% had one in any assay.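 Values shown are percent growth following 48 h exposure of cells in 96-well plates to a single concentration of compound; below 10 was considered active.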 Activity calls are given as the source filed them.
Legend:
Assay in all cases: NCI-60 one-dose screen, 48 h (100 = growth as untreated, 0 = no growth, -100 = all killed)
DU-145 prostate = settings: 10 µM unless noted
MALME-3M melanoma = settings: 10 µM unless noted
MDA-MB-231 breast = settings: 10 µM unless noted
SF-268 CNS = settings: 10 µM unless noted
SF-295 CNS = settings: 10 µM unless noted
SF-539 CNS = settings: 10 µM unless noted
UACC-257 melanoma = settings: 10 µM unless noted
M14 melanoma = settings: 10 µM unless noted
HCT-15 colon = settings: 10 µM unless noted
HT29 colon = settings: 10 µM unless noted
SNB-75 CNS = settings: 10 µM unless noted
SNB-19 CNS = settings: 10 µM unless noted
U251 CNS = settings: 10 µM unless noted
PC-3 prostate = settings: 10 µM unless noted
SK-MEL-5 melanoma = settings: 10 µM unless noted
UACC-62 melanoma = settings: 10 µM unless noted
LOX IMVI melanoma = settings: 10 µM
SK-MEL-28 melanoma = settings: 10 µM unless noted
RXF 393 renal = settings: 10 µM unless noted
K-562 leukemia = settings: 10 µM unless noted

Measured: growth

CCOC(=O)/C(C#N)=C\c1c[nH]c2ccccc12
inactive: DU-145 prostate 111% | MALME-3M melanoma 116% | MDA-MB-231 breast 80.9% | SF-268 CNS 101% | SF-295 CNS 107% | SF-539 CNS 103% | UACC-257 melanoma 105% | M14 melanoma 97.1% | HCT-15 colon 93.8% | HT29 colon 105% | SNB-75 CNS 85.9% | SNB-19 CNS 97.6% | U251 CNS 98.1% | PC-3 prostate 99.1% | SK-MEL-5 melanoma 106% | UACC-62 melanoma 85.2% | LOX IMVI melanoma 93.2% | SK-MEL-28 melanoma 206%

O=S(Cc1ccccc1)/C(=C/NC(=S)Nc1cc(Cl)ccc1Cl)c1ccccc1 (centres undefined)
inactive: DU-145 prostate 106% | MDA-MB-231 breast 100% | RXF 393 renal 103% | SF-268 CNS 93.1% | SF-295 CNS 103% | SF-539 CNS 115% | UACC-257 melanoma 99.5% | M14 melanoma 96.8% | HCT-15 colon 107% | HT29 colon 97.4% | SNB-75 CNS 89.9% | SNB-19 CNS 104% | U251 CNS 101% | PC-3 prostate 94.1% | SK-MEL-5 melanoma 102% | UACC-62 melanoma 98.6% | LOX IMVI melanoma 94.3% | SK-MEL-28 melanoma 109%

O=CNCCc1ccccc1
inactive: K-562 leukemia 89.9% | MALME-3M melanoma 130% | MDA-MB-231 breast 105% | RXF 393 renal 111% | SF-268 CNS 110% | SF-295 CNS 95.8% | SF-539 CNS 115% | UACC-257 melanoma 103% | M14 melanoma 102% | HCT-15 colon 109% | HT29 colon 98.3% | SNB-75 CNS 82.9% | SNB-19 CNS 98.4% | U251 CNS 99.4% | PC-3 prostate 91.4% | SK-MEL-5 melanoma 107% | UACC-62 melanoma 96.8% | LOX IMVI melanoma 109% | SK-MEL-28 melanoma 113%

C=CCOc1ccc(Cl)cc1Cl
inactive: MALME-3M melanoma 113% | MDA-MB-231 breast 91.5% | RXF 393 renal 132% | SF-268 CNS 104% | SF-295 CNS 98.2% | SF-539 CNS 96.8% | UACC-257 melanoma 115% | M14 melanoma 101% | HCT-15 colon 104% | HT29 colon 112% | SNB-75 CNS 90.3% | SNB-19 CNS 114% | U251 CNS 106% | PC-3 prostate 88.2% | SK-MEL-5 melanoma 108% | UACC-62 melanoma 92.7% | LOX IMVI melanoma 99.6% | SK-MEL-28 melanoma 115%
active: K-562 leukemia 5.12%
